Experimental data from PubChem BioAssay AID1159580 (chemical genetic matrix, 2015).
“And” between values parts separate entries of the source, which are not always exact repeats. Equal entries are not always repeated. In all, about 5,500 compounds went through this assay and about 2,000 (36%) were called active. Not shown: some 18% with an inconclusive outcome. Rule as the data show it: active = normalized growth mostly below about 0.91 (no sharp cut-off); inconclusive = no clear call, values can overlap the other calls; inactive = mostly above about 0.92. The list shows a part of the results.

Assay: chemical genetic growth profiling, strain panel (AID 1159580);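 also: tested at 20 µM; growth read once vehicle control cultures reached saturation at 30 °C; 1 = growth at the plate median or of vehicle wells; lower values mean less growth of the strain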
Conditions: S. cerevisiae deletion strains, growth OD

Measured: normalized growth

OC/C=C/c1ccc(O)c(O)c1
active: locus YGR252W, strain gcn5, active compounds read low 1.24 [resistant] | locus YLR371W, strain rom2, active compounds read low 0.86
inactive: locus YAL013W, strain DEP1, active compounds read low 0.995 | locus YAL021C, strain ccr4, active compounds read low 0.977 | locus YAL026C, strain drs2, active compounds read low 1 | locus YAL030W, strain snc1, active compounds read low 0.995 | locus YBL061C, strain skt5, active compounds read low 0.996 | locus YBR009C, strain hhf1, active compounds read low 0.994 | locus YBR021W, strain FUR4, active compounds read low 1.03 | locus YBR023C, strain chs3, active compounds read low 0.995 | locus YBR171W, strain sec66, active compounds read low 1.01 | locus YBR229C, strain ROT2, active compounds read low 1 | locus YBR231C, strain swc5, active compounds read low 0.993 | locus YBR279W, strain paf1, active compounds read low 0.996 | locus YCL011C, strain gbp2, active compounds read low 0.994 | locus YCL016C, strain dcc1, active compounds read low 0.995 | locus YCL029C, strain bik1, active compounds read low 0.96 | locus YCL061C, strain MRC1, active compounds read low 0.996 | locus YCL069W, strain vba3, active compounds read low 0.992 | locus YCR088W, strain abp1, active compounds read low 1.01 | locus YDL005C, strain med2, active compounds read low 0.996 | locus YDL035C, strain GPR1, active compounds read low 1.02 | locus YDL040C, strain nat1, active compounds read low 0.988 | locus YDL074C, strain BRE1, active compounds read low 0.945 | locus YDL101C, strain DUN1, active compounds read low 0.991 | locus YDL134C, strain PPH21, active compounds read low 1.05 | locus YDL185W, strain tfp1, active compounds read low 0.953 | locus YDL192W, strain arf1, active compounds read low 0.973 | locus YDR001C, strain nth1, active compounds read low 0.994 | locus YDR069C, strain doa4, active compounds read low 1.01 | locus YDR101C, strain arx1, active compounds read low 0.962 | locus YDR137W, strain rgp1, active compounds read low 0.968 | locus YDR159W, strain sac3, active compounds read low 0.966 | locus YDR162C, strain NBP2, active compounds read low 0.993 | locus YDR195W, strain ref2 0.951 | locus YDR297W, strain sur2, active compounds read low 1 | locus YDR318W, strain mcm21, active compounds read low 0.984 | locus YDR334W, strain swr1, active compounds read low 0.991 | locus YDR335W, strain msn5, active compounds read low 0.996 | locus YDR388W, active compounds read low 0.98 | locus YDR392W, strain spt3, active compounds read low 1.01 | locus YDR502C, strain sam2, active compounds read low 0.993 | locus YEL003W, strain gim4, active compounds read low 0.997 | locus YEL037C, strain rad23, active compounds read low 1 | locus YEL061C, strain CIN8 (second series), active compounds read low 0.991 | locus YEL061C, strain CIN8, active compounds read low 0.978 | locus YER015W, strain faa2, active compounds read low 1 | locus YER016W, strain bim1, active compounds read low 0.992 | locus YER110C, active compounds read low 0.954 | locus YER111C, strain swi4, active compounds read low 1.01 | locus YER155C, strain BEM2 (second series), active compounds read low 0.991 | locus YER155C, strain BEM2, active compounds read low 0.987 | locus YER167W, strain BCK2, active compounds read low 0.978 | locus YFR010W, strain ubp6, active compounds read low 0.999 | locus YGL078C, strain dbp3, active compounds read low 1.02 | locus YGL086W, strain mad1, active compounds read low 0.937 | locus YGL167C, strain pmr1, active compounds read low 1 | locus YGL173C, strain kem1, active compounds read low 1.01 | locus YGL227W, strain vid30, active compounds read low 1.01 | locus YGL240W, strain doc1, active compounds read low 1.03 | locus YGL248W, strain PDE1, active compounds read low 1.01 | locus YGL253W, strain hxk2, active compounds read low 1.01 | locus YGR135W, strain pre9, active compounds read low 1 | locus YHR013C, strain ard1, active compounds read low 0.976 | locus YHR027C, strain rpn1, active compounds read low 0.987 | locus YHR030C, strain SLT2, active compounds read low 0.978 and 0.986 | locus YHR079C, strain IRE1 (second series), active compounds read low 0.96 | locus YHR079C, strain IRE1, active compounds read low 0.996 | locus YHR094C, strain hxt1, active compounds read low 0.969 | locus YHR129C, strain ARP1, active compounds read low 0.991 | locus YHR142W, strain chs7, active compounds read low 1 | locus YHR200W, strain rpn10, active compounds read low 0.966 | locus YIL066C, strain RNR3, active compounds read low 0.996 | locus YIL073C, strain SPO22, active compounds read low 0.912 | locus YIL125W, strain kgd1, active compounds read low 0.98 | locus YIR030C, strain dcg1, active compounds read low 0.969 | locus YJL092W, strain hpr5, active compounds read low 0.995 | locus YJL095W, strain BCK1 (second series), active compounds read low 1 | locus YJL095W, strain BCK1, active compounds read low 1.02 and 0.999 | locus YJL115W, strain asf1, active compounds read low 0.999 | locus YJL129C, strain trk1, active compounds read low 0.994 | locus YJL134W, strain LCB3, active compounds read low 0.986 | locus YJL154C, strain vps35, active compounds read low 0.998 | locus YJL164C, strain tpk1, active compounds read low 0.998 | locus YJL166W, strain qcr8, active compounds read low 1 | locus YJL168C, strain set2, active compounds read low 0.962 | locus YJL187C, strain SWE1 (second series), active compounds read low 0.997 | locus YJL187C, strain SWE1, active compounds read low 0.992 | locus YJR043C, strain POL32, active compounds read low 1.02 | locus YJR066W, strain TOR1, active compounds read low 0.946 | locus YJR075W, strain HOC1, active compounds read low 0.984 | locus YKL009W, strain mrt4, active compounds read low 1.01 | locus YKL068W, active compounds read low 0.959 | locus YKL085W, strain MDH1 (second series), active compounds read low 0.95 | locus YKL085W, strain MDH1, active compounds read low 0.95 | locus YKL160W, strain elf1, active compounds read low 1 | locus YKR001C, strain vps1, active compounds read low 0.972 | locus YKR026C, strain gcn3, active compounds read low 1 | locus YKR091W, strain srl3, active compounds read low 1 | locus YLL001W, strain dnm1, active compounds read low 0.989 | locus YLL026W, active compounds read low 1 | locus YLL041C, strain sdh2, active compounds read low 0.999 | locus YLR027C, strain aat2, active compounds read low 0.988 | locus YLR039C, strain RIC1, active compounds read low 0.938 | locus YLR058C, strain SHM2, active compounds read low 0.996 | locus YLR102C, strain apc9, active compounds read low 0.961 | locus YLR113W, strain HOG1, active compounds read low 0.98 | locus YLR221C, strain rsa3, active compounds read low 1 | locus YLR258W, strain gsy2, active compounds read low 1.02 | locus YLR262C, strain YPT6 (second series), active compounds read low 0.991 | locus YLR262C, strain YPT6, active compounds read low 0.942 | locus YLR268W, strain sec22, active compounds read low 0.96 | locus YLR320W, strain mms22, active compounds read low 1 | locus YLR330W, strain CHS5, active compounds read low 0.934 | locus YLR342W, strain FKS1 (second series), active compounds read low 1.04 | locus YLR342W, strain FKS1, active compounds read low 1.01 | locus YLR357W, strain rsc2, active compounds read low 0.988 | locus YLR370C, strain arc18, active compounds read low 0.993 | locus YLR384C, strain iki3, active compounds read low 0.992 | locus YLR418C, strain cdc73, active compounds read low 0.988 | locus YML016C, strain PPZ1, active compounds read low 0.992 | locus YML032C, strain rad52, active compounds read low 1.01 | locus YML120C, strain ndi1, active compounds read low 0.992 | locus YML124C, strain tub3, active compounds read low 0.96 | locus YMR058W, strain fet3, active compounds read low 1.01 | locus YMR078C, strain ctf18, active compounds read low 0.95 | locus YMR125W, strain sto1, active compounds read low 0.995 | locus YMR129W, active compounds read low 0.997 | locus YMR205C, strain PFK2, active compounds read low 0.983 | locus YMR223W, strain ubp8, active compounds read low 0.98 | locus YMR231W, strain pep5, active compounds read low 0.979 | locus YMR263W, strain SAP30, active compounds read low 0.989 | locus YMR307W, strain GAS1, active compounds read low 1.09 | locus YNL067W, strain RPL9B, active compounds read low 0.997 | locus YNL071W, strain lat1, active compounds read low 0.993 | locus YNL128W, strain TEP1, active compounds read low 0.966 | locus YNL153C, strain GIM3, active compounds read low 0.999 | locus YNL183C, strain NPR1, active compounds read low 0.963 | locus YNL209W, strain ssb2, active compounds read low 0.991 | locus YNL233W, strain BNI4, active compounds read low 0.994 | locus YNL248C, strain rpa49, active compounds read low 1 | locus YNL250W, strain rad50, active compounds read low 0.909 | locus YNL271C, strain bni1, active compounds read low 0.963 | locus YNL298W, strain CLA4, active compounds read low 0.991 | locus YNL307C, strain MCK1, active compounds read low 0.953 | locus YNL322C, strain KRE1 (second series), active compounds read low 1 | locus YNR049C, strain mso1, active compounds read low 0.997 | locus YNR052C, strain pop2, active compounds read low 0.98 | locus YOL012C, strain htz1 0.905 | locus YOL147C, strain pex11, active compounds read low 0.963 | locus YOR001W, strain rrp6, active compounds read low 1.01 | locus YOR061W, strain CKA2, active compounds read low 0.995 | locus YOR069W, strain VPS5, active compounds read low 0.986 | locus YOR070C, strain gyp1, active compounds read low 0.985 | locus YOR080W, strain dia2, active compounds read low 0.994 | locus YOR083W, strain WHI5, active compounds read low 1 | locus YOR106W, strain vam3, active compounds read low 1.01 | locus YOR136W, strain idh2, active compounds read low 0.953 | locus YOR144C, strain elg1, active compounds read low 0.971 | locus YOR184W, strain ser1, active compounds read low 1.02 | locus YOR231W, strain MKK1, active compounds read low 1 | locus YOR265W, strain rbl2, active compounds read low 0.989 | locus YOR270C, strain vph1, active compounds read low 0.994 | locus YOR290C, strain snf2, active compounds read low 1.02 | locus YOR316C, strain cot1, active compounds read low 0.957 | locus YPL051W, strain arl3, active compounds read low 1.05 | locus YPL055C, strain LGE1, active compounds read low 1 | locus YPL078C, strain atp4, active compounds read low 0.994 | locus YPL106C, strain sse1, active compounds read low 0.988 | locus YPL240C, strain hsp82, active compounds read low 0.995 | locus YPL241C, strain CIN2, active compounds read low 0.988 | locus YPL256C, strain CLN2, active compounds read low 0.956 | locus YPR119W, strain clb2, active compounds read low 0.946 | locus YPR141C, strain kar3, active compounds read low 0.938 | locus YPR163C, strain tif3, active compounds read low 0.973 | locus YPR167C, strain met16, active compounds read low 0.967 | strain wtn01, active compounds read low 0.949
